Data from the supplement of paper PMC8975748.
Where a name gives a salt, the structure may show the parent alone.

The molecules below were run on Saccharomyces cerevisiae BY4741 SeMeCo community (assay: z-score of subpopulation abundance vs DMSO median, subpopulation auxotrophic for HLM; higher = larger share of this subpopulation than in DMSO controls). Conditions: 10 µM; 24 h; SM minimal medium; subpopulation (auxotrophy): HLM.
Method in brief: (§1)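 Four plasmids, each restoring a single auxotrophy and encoding a distinct fluorescent protein, were carried by a Saccharomyces cerevisiae BY4741 community. After overnight growth to OD600 1.0 and dilution to 0.3, 70 µl per well was grown for 24 h in minimal SM medium on 384-well plates acoustically predosed with library drugs at 10 µM final. Following paraformaldehyde fixation, automated confocal microscopy was used, with single-auxotroph fluorescent strains defining thresholds and autofluorescence correction. Subpopulation abundance was then scored as a z-score against the vehicle-well median.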
In the case of NC(=O)Cc1cccc(C(=O)c2ccccc2)c1N [Nepafenac], the “z-score of subpopulation abundance” value is reported as -0.23.
In the case of CN1C2CCCC1CC(NC(=O)c1nn(C)c3ccccc13)C2 (stereo unspecified) [Granisetron], the “z-score of subpopulation abundance” value is reported as -0.1.
With CN(C)C[C@@H]1CCn2cc(c3ccccc32)C2=C(C(=O)NC2=O)c2cn(c3ccccc23)CCO1 the “z-score of subpopulation abundance” value was 0.91.
With Cc1ccc(-c2ncc(Cl)cc2-c2ccc(S(C)(=O)=O)cc2)cn1 [Etoricoxib] the “z-score of subpopulation abundance” value was -0.16.
For Cc1ccc(Sc2ccccc2N2CCNCC2)c(C)c1, the “z-score of subpopulation abundance” value was -0.35.
For CN(C)CCCN1c2ccccc2Sc2ccccc21 [Promazine hydrochloride], the “z-score of subpopulation abundance” value was 0.41.
CN(C)CCn1nnnc1SCC1=C(C(=O)O)N2C(=O)[C@@H](NC(=O)Cc3csc(N)n3)[C@H]2SC1 [Cefotiam hydrochloride] was tested, and the “z-score of subpopulation abundance” value was 0.75.
For CN(C)CC(c1ccc(O)cc1)C1(O)CCCCC1 (stereo unspecified) [Desvenlafaxine], the “z-score of subpopulation abundance” value was -0.85.
With Cc1ncc([N+](=O)[O-])n1CCOC(=O)c1ccccc1 [Metronidazole Benzoate] the “z-score of subpopulation abundance” value was -0.79.
In the case of O=C1C(CC[S+]([O-])c2ccccc2)C(=O)N(c2ccccc2)N1c1ccccc1 (racemic) [(+/-)-Sulfinpyrazone], the “z-score of subpopulation abundance” value is reported as 0.61.
With COc1ccccc1OCC(O)CN1CCN(CC(=O)Nc2c(C)cccc2C)CC1 (stereo unspecified) [Ranolazine 2HCl] the “z-score of subpopulation abundance” value was -0.72.

What follows are molecules tested on Saccharomyces cerevisiae BY4741 SeMeCo community (assay: z-score of subpopulation abundance vs DMSO median, subpopulation auxotrophic for HUM; higher = larger share of this subpopulation than in DMSO controls). Conditions: 10 µM; 24 h; SM minimal medium; subpopulation (auxotrophy): HUM.
Method in brief: as §1
CCCCCOc1ccc(-c2ccc(-c3ccc(C(=O)N[C@H]4C[C@@H](O)[C@@H](O)NC(=O)[C@@H]5[C@@H](O)[C@@H](C)CN5C(=O)[C@H]([C@@H](C)O)NC(=O)[C@H]([C@H](O)[C@@H](O)c5ccc(O)cc5)NC(=O)[C@@H]5C[C@@H](O)CN5C(=O)[C@H]([C@@H](C)O)NC4=O)cc3)cc2)cc1 was tested, and the “z-score of subpopulation abundance” value was 25.3.
Cc1ccnc(NS(=O)(=O)c2ccc(N)cc2)n1 [Sulfamerazine] was tested, and the “z-score of subpopulation abundance” value was 0.76.
For O=C(O)c1cc(-c2ccc(F)cc2F)ccc1O [Diflunisal], the “z-score of subpopulation abundance” value was -2.64.
C[C@@H]1[C@H](O)[C@@H](C)/C=C/C=C/C=C/C=C/C=C/C=C/C=C/[C@H](O[C@@H]2O[C@H](C)[C@@H](O)[C@H](N)[C@@H]2O)C[C@@H]2O[C@](O)(C[C@@H](O)C[C@@H](O)[C@H](O)CC[C@@H](O)C[C@@H](O)CC(=O)O[C@H]1C)C[C@H](O)[C@H]2C(=O)O [Amphotericin B] was tested, and the “z-score of subpopulation abundance” value was 75.7.
In the case of CO/N=C(\C(=O)N[C@@H]1C(=O)N2C(C(=O)O)=CCS[C@H]12)c1csc(N)n1 [Ceftizoxime sodium], the “z-score of subpopulation abundance” value is reported as 0.09.
For COC1C(O)CC(=O)OC(C)CC=CC=CC(OC2CCC(N(C)C)C(C)O2)C(C)CC(CC=O)C1OC1OC(C)C(OC2CC(C)(O)C(O)C(C)O2)C(N(C)C)C1O (stereo unspecified) [Spiramycin], the “z-score of subpopulation abundance” value was -0.02.
With CC(C)(O/N=C(\C(=O)N[C@@H]1C(=O)N2C(C(=O)[O-])=C(C[n+]3ccccc3)CS[C@H]12)c1csc(N)n1)C(=O)O [Ceftazidime] the “z-score of subpopulation abundance” value was 0.14.
In the case of C[C@@H]1C/C=C/C=C/C=C/C=C/[C@H](O[C@@H]2O[C@H](C)[C@@H](O)[C@H](N)[C@@H]2O)C[C@@H]2O[C@](O)(C[C@@H](O)C[C@H]3O[C@@H]3/C=C/C(=O)O1)C[C@H](O)[C@H]2C(=O)O [Natamycin], the “z-score of subpopulation abundance” value is reported as 25.6.
With COCCCN1CCC(NC(=O)c2cc(Cl)c(N)c3c2OCC3)CC1 [Prucalopride] the “z-score of subpopulation abundance” value was 0.36.
In the case of CCOc1cc(NC(C)=O)ccc1C(=O)OC [Ethopabate], the “z-score of subpopulation abundance” value is reported as -0.22.
In the case of CCCSc1ccc2[nH]c(NC(=O)OC)nc2c1 [Albendazole], the “z-score of subpopulation abundance” value is reported as -0.14.
In the case of CN(C)CCN1C(=O)c2cccc3cc(N)cc(c23)C1=O [Amonafide], the “z-score of subpopulation abundance” value is reported as -0.09.
COc1ccnc(C[S+]([O-])c2nc3cc(OC(F)F)ccc3[nH]2)c1OC (stereo unspecified) [Pantoprazole sodium] was tested, and the “z-score of subpopulation abundance” value was 0.3.
With CCOC(=O)C1=C(COCCN)NC(C)=C(C(=O)OC)C1c1ccccc1Cl (stereo unspecified) [Amlodipine Besylate] the “z-score of subpopulation abundance” value was -6.15.
CC(C)(C)C(=O)C(Oc1ccc(Cl)cc1)n1ccnc1 (stereo unspecified) [Climbazole] was tested, and the “z-score of subpopulation abundance” value was 9.71.
With COc1cc(N)c(Cl)cc1C(=O)NC1CCN(CCCOc2ccc(F)cc2)CC1OC (stereo unspecified) [Cisapride] the “z-score of subpopulation abundance” value was -0.94.
COc1ccc2[nH]c([S+]([O-])Cc3ncc(C)c(OC)c3C)nc2c1 (stereo unspecified) [Omeprazole] was tested, and the “z-score of subpopulation abundance” value was -0.34.
With O=C1CCc2cc(OCCCCc3nnnn3C3CCCCC3)ccc2N1 [Cilostazol] the “z-score of subpopulation abundance” value was -0.31.
In the case of O=c1ccn(C2CC(O)C(CO)O2)c(=O)[nH]1 (stereo unspecified) [2-deoxyuridine], the “z-score of subpopulation abundance” value is reported as -0.27.
For NC12CC3CC(CC(C3)C1)C2 [Amantadine HCl], the “z-score of subpopulation abundance” value was -0.08.
For CO/N=C(\C(=O)N[C@@H]1C(=O)N2C(C(=O)OCOC(=O)C(C)(C)C)=C(/C=C\c3scnc3C)CS[C@H]12)c1csc(N)n1 [Cefditoren Pivoxil], the “z-score of subpopulation abundance” value was 0.78.
In the case of O=C1c2cccc3c2[C@H](CCC3)CN1[C@@H]1CN2CCC1CC2 [Palonosetron HCl], the “z-score of subpopulation abundance” value is reported as -0.03.
With CCCOc1ccc2[nH]c(NC(=O)OC)nc2c1 [Oxibendazole] the “z-score of subpopulation abundance” value was 1.12.
With C[C@]12CC[C@@H]3c4ccc(O)cc4CC[C@H]3[C@@H]1CC[C@@H]2OC(=O)CCC1CCCC1 [Estradiol Cypionate] the “z-score of subpopulation abundance” value was 1.22.
COc1ccc2c(c1)c(CC(=O)O)c(C)n2C(=O)c1ccc(Cl)cc1 [Indomethacin] was tested, and the “z-score of subpopulation abundance” value was 0.09.
For O=C(O)Cc1ccccc1Nc1c(Cl)cccc1Cl [Diclofenac Diethylamine], the “z-score of subpopulation abundance” value was -1.96.
In the case of Clc1ccccc1C(c1ccccc1)(c1ccccc1)n1ccnc1 [Clotrimazole], the “z-score of subpopulation abundance” value is reported as 7.76.
In the case of C[C@@H](O)[C@H]1C(=O)N2C(C(=O)OCOC(=O)C(C)(C)C)=C(SC3CN(C4=NCCS4)C3)[C@H](C)[C@H]12 [Tebipenem Pivoxil], the “z-score of subpopulation abundance” value is reported as -0.67.
For COC(=O)C1=C(C)NC(C)=C(C(=O)OCC(C)C)C1c1ccccc1[N+](=O)[O-] (stereo unspecified) [Nisoldipine], the “z-score of subpopulation abundance” value was 1.07.
In the case of NC(=O)Cc1cccc(C(=O)c2ccccc2)c1N [Nepafenac], the “z-score of subpopulation abundance” value is reported as -0.01.
In the case of CN1C2CCCC1CC(NC(=O)c1nn(C)c3ccccc13)C2 (stereo unspecified) [Granisetron], the “z-score of subpopulation abundance” value is reported as 0.05.
For CN(C)C[C@@H]1CCn2cc(c3ccccc32)C2=C(C(=O)NC2=O)c2cn(c3ccccc23)CCO1, the “z-score of subpopulation abundance” value was -0.43.
Cc1ccc(-c2ncc(Cl)cc2-c2ccc(S(C)(=O)=O)cc2)cn1 [Etoricoxib] was tested, and the “z-score of subpopulation abundance” value was -0.71.
In the case of Cc1ccc(Sc2ccccc2N2CCNCC2)c(C)c1, the “z-score of subpopulation abundance” value is reported as -0.46.
For CN(C)CCCN1c2ccccc2Sc2ccccc21 [Promazine hydrochloride], the “z-score of subpopulation abundance” value was 0.07.
For CN(C)CCn1nnnc1SCC1=C(C(=O)O)N2C(=O)[C@@H](NC(=O)Cc3csc(N)n3)[C@H]2SC1 [Cefotiam hydrochloride], the “z-score of subpopulation abundance” value was 0.5.
CN(C)CC(c1ccc(O)cc1)C1(O)CCCCC1 (stereo unspecified) [Desvenlafaxine] was tested, and the “z-score of subpopulation abundance” value was -0.85.
Cc1ncc([N+](=O)[O-])n1CCOC(=O)c1ccccc1 [Metronidazole Benzoate] was tested, and the “z-score of subpopulation abundance” value was -0.37.
For O=C1C(CC[S+]([O-])c2ccccc2)C(=O)N(c2ccccc2)N1c1ccccc1 (racemic) [(+/-)-Sulfinpyrazone], the “z-score of subpopulation abundance” value was 0.22.
For COc1ccccc1OCC(O)CN1CCN(CC(=O)Nc2c(C)cccc2C)CC1 (stereo unspecified) [Ranolazine 2HCl], the “z-score of subpopulation abundance” value was -0.12.
